Hit rate of the full screen: of about 190,000 compounds, about 360 (0.19%) were called active. About 2% were inconclusive and are not listed.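 How the source made its calls: active means GTP binding activity at least 20 points away from 100%, either lowered or raised; inconclusive means signal likely due to the compound's own green fluorescence; inactive means the rest.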 For the sample, actives were picked, then their nearest neighbours and some compounds at random.

In this experiment the target is Ras-related protein Rab-2A (Canis lupus familiaris) (UniProt P61105). Put plainly: modulators of GTP binding to Rab2A wildtype, primary screen, biochemical, dog, bead-based flow cytometry, multiplex (AID 760).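 Further: 0% = beads with excess unlabeled GTP and 100% = no-compound control corrected for plate trend.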 The settings on record: GST-Rab2 wt beads, Bodipy-GTP binding, at 10 µM.
For the molecule `CCOC(=O)c1sc(NC(=O)CSc2n[nH]c(CC)n2)nc1C`, the GTP binding activity is 97% (inactive). Regarding `O=C(Nc1nnc(C2CC2)s1)C1=NN(C2CCS(=O)(=O)C2)C(=O)CC1` (centres undefined), the GTP binding activity is 96% (inactive). Under `O=C(CCn1c(=O)[nH]c2ccccc2c1=O)NCCCN1CCN(c2cccc(Cl)c2)CC1` stands 101% (inactive). Take `CCN(C(=O)COC(=O)c1cc(S(=O)(=O)N2CCc3ccccc32)ccc1OC)C1CCS(=O)(=O)C1` (centres undefined): the GTP binding activity was 96% (inactive). Regarding `Cc1cc(=O)oc2c1c(C)nn2-c1ccc(Cl)cc1`, the GTP binding activity was 100% (inactive). With `CCOC(=O)C1(Cc2ccc(Cl)cc2)CCN(C(=O)C2=NNC(=O)CC2)CC1` the figure was 101% (inactive); with `CN1C(=O)/C(=C\c2ccc(-c3ccccc3)o2)SC1=S`, 88% (inactive); with `Cc1ccc(-c2nn(-c3cccc(F)c3)cc2CNCCc2ccncc2)o1`, 101% (inactive). For the molecule `Cc1ccccc1CC1(CO)CCCN(Cc2ccc3c(c2)OCCO3)C1` (centres undefined), the GTP binding activity was 99% (inactive). With `O=c1/c(=C/c2ccc(CNS(=O)(=O)c3ccccc3)o2)sc2n1CCN=2` the figure was 74% (active). In the case of `Cc1cc(C(=O)N/N=C/c2ccccc2[N+](=O)[O-])c(C)o1`, the GTP binding activity is 95% (inactive). As to `COc1ccc(S(=O)(=O)NCC2CCCN(C(=O)c3occc3C)C2)cc1` (centres undefined), the GTP binding activity was 97% (inactive). With `COc1ccc(OC)c(-c2csc(NC(=O)C3=NNC(=O)CC3)n2)c1`, the GTP binding activity is 96% (inactive). For the molecule `Cc1ccc(N(C(=O)Cc2cccs2)C2C=CS(=O)(=O)C2)cc1Cl` (centres undefined), the GTP binding activity is 100% (inactive). Under `Cc1ccnc2nc(C(=O)OCC(=O)N(CC(C)C)CC(C)C)nn12` stands 97% (inactive). As to `CS/C(=C\[N+](=O)[O-])Nc1ccc(C)cc1`, the GTP binding activity was 100% (inactive). `Cc1ccc(NC(=O)c2ccc(S(=O)(=O)NCC3CCCO3)cc2)cc1C` (centres undefined): the GTP binding activity was 97% (inactive).

Regarding `COc1cc(/C=N/Nc2ccc(C)cc2)cc(Br)c1O`, the GTP binding activity was 94% (inactive).

In the case of `N=C1C(c2nc3ccccc3[nH]2)=C(O)CN1NC(=O)c1c[nH]c2ccccc12`, the GTP binding activity was 96% (inactive). Under `O=C(/C=C\c1cn(-c2ccccc2)nc1-c1cccs1)N1CCOCC1` stands 104% (inactive); under `COc1ccc(-c2nn(-c3ccccc3)cc2CN2CCCO2)c(F)c1`, 100% (inactive). With `O=C1c2cccc3c([N+](=O)[O-])ccc(c23)C(=O)N1CC1CCCO1` (centres undefined) the figure was 95% (inactive).

In the case of `Cc1ccc(CSc2nc3[nH]ncc3c(=O)[nH]2)cc1`, the GTP binding activity was 79% (active). With `Nc1c(C(=O)O)cnn1-c1ccccc1` the figure was 96% (inactive). Under `COc1ccc(OC)c(-n2c(=S)[nH]c3cc(C(=O)N4CCCCC4)ccc3c2=O)c1` stands 100% (inactive); under `CC(C)CCC(C)NC(=O)c1ccc2nccnc2c1` (centres undefined), 97% (inactive). `O=C(CCc1ccccc1)NCCc1cccs1`: the GTP binding activity was 100% (inactive).

Take `COc1ccc(S(=O)(=O)N2CCOCC2)cc1NC(=O)CSc1ncnc2ccccc12`: the GTP binding activity is 93% (inactive). Take `COc1ccc(C(=O)CSc2nnnn2C)c(OC)c1`: the GTP binding activity was 98% (inactive).

`CCCCC(NC(=O)c1cccc(Br)c1)C(=O)O` (centres undefined): the GTP binding activity was 93% (inactive). Under `Cc1ccc(NC(=O)c2ccccn2)cc1S(=O)(=O)N1CCOCC1` stands 99% (inactive). For the molecule `O=C(Nc1ccc(F)cc1)C1CCN(C(=O)c2ccc([N+](=O)[O-])cc2)CC1`, the GTP binding activity is 97% (inactive). With `COc1ccc(C/C(N)=N/OC(=O)c2ccco2)cc1OC` the figure was 101% (inactive); with `O=C(O)/C=C/c1cn(Cc2ccccc2)nc1-c1cccs1`, 127% [activator] (active). With `Cc1ccc(C2=NN(C(=O)COc3ncnc4ccccc34)C(c3ccco3)C2)cc1` (centres undefined) the figure was 93% (inactive); with `COC(=O)c1sc2[nH]c(=S)n(N)c(=O)c2c1C`, 100% (inactive). For `COCCNc1nc2nonc2nc1N(C)Cc1ccc(C)cc1`, the GTP binding activity is 95% (inactive). With `CCOC(=O)c1oc2c(CN3CCN(CCO)CC3)c(O)c(CC)cc2c(=O)c1-c1nc2ccccc2s1` the figure was 99% (inactive); with `COc1ccc(N(CC(=O)NC2CCCC2)C(=O)CS(=O)CC(=O)Nc2ccc3c(c2)OCO3)cc1` (centres undefined), 95% (inactive); with `O=C(COc1cccc2ccccc12)Nc1cc(S(=O)(=O)N2CCOCC2)ccc1N1CCOCC1`, 98% (inactive). For the molecule `CC1CC(C)CN(C(=O)CSc2ccsc2[N+](=O)[O-])C1` (centres undefined), the GTP binding activity is 102% (inactive). With `O=c1[nH]n2c(-c3ccccc3)nc(O)c2c2ccccc12` the figure was 95% (inactive); with `CN(CCC1CCOCC1)Cc1cn[nH]c1-c1ccc(-c2ccccc2)cc1`, 96% (inactive). As for `NC(=O)Cn1nc([N+](=O)[O-])nc1Oc1ccc(Br)cc1`, the GTP binding activity was 97% (inactive). Consider `O=C(CCN1C(=O)c2ccccc2C1=O)NCCCn1ccnc1`, for which the GTP binding activity was 101% (inactive). With `COc1ccc(/C=N/NC(=O)c2ccncc2)cc1CN1CCCc2ccccc21` the figure was 95% (inactive); with `CN(C)CCOCCOc1ccc(Cl)c2ccccc12`, 106% (inactive). Take `S=C(NCc1ccc2c(c1)OCO2)NCc1ccco1`: the GTP binding activity was 101% (inactive).

On to `CSc1nsc(SC)c1NC(=O)OC1CCCCC1`, for which the GTP binding activity is 31% (active). With `O=C(CSc1ccc([N+](=O)[O-])cn1)Nc1ccc(N2CCOCC2)c(Cl)c1` the figure was 96% (inactive). With `Cc1ccc(S(=O)(=O)N2CCOCC2)cc1NC(=O)CSc1nnc(N)s1` the figure was 98% (inactive); with `CC(=O)NC1C(OCc2ccccc2)OC(COC(C)=O)C(OC(C)=O)C1OC(C)=O` (centres undefined), 100% (inactive); with `COc1ccc(S(=O)(=O)N2CCOCC2)cc1C(=O)Nc1nc2ccccc2s1`, 72% (active). With `CCNC(=O)COC(=O)/C=C/c1c(C)nn(Cc2cccc(OC)c2)c1Cl` the figure was 95% (inactive); with `O=C(NCC1CCCO1)C1CCN(C2CCN(C(=O)C3CCCCC3)CC2)CC1` (centres undefined), 98% (inactive); with `O=c1c(-c2ccccc2)cnc2n1CCS2`, 96% (inactive). For the molecule `COc1cc(OC)c(C(=O)N2CCCC2)cc1OC`, the GTP binding activity is 98% (inactive). With `S=c1[nH]nc(Nc2ccccc2)s1` the figure was 92% (inactive); with `CCN(c1ccccc1)S(=O)(=O)c1ccc2[nH]c(=O)[nH]c2c1`, 99% (inactive).

The values are drawn from PubChem BioAssay AID760 (NMMLSC, 2007).
